This is a sample that favours compounds with a hit; in the whole collection about 9.2% have one here.
HTT cytoprotect – qHTS Multiplex Assay to Identify Dual Action Probes in a Cell Model of Huntington: Cytoprotection (ATP). hit rate 0.14% among 230,000. PC12 HTT-Q103 induced, cytoprotection, ATP luminescence, 40 h. Potency, µM (top dose mostly 56.4 µM), most hits filed as activators; active = well fitted curve in the direction sought with a large enough effect; inconclusive = small, poorly fitted or top-dose-only effect, or another doubt; inactive = no such curve, though single readings can be large; an effect the other way counts as inactive or inconclusive; also: nearly all actives have a fitted effect of over 45% in size
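Huntington model: PC12 line, ecdysone-inducible HTTQ103 exon1–GFP, tebufenozide 100 nM. Test articles in a dose series. Endpoint luminescence from cellular ATP.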
KDM4E inh – qHTS Assay for Inhibitors of Human Jumonji Domain Containing 2E (JMJD2E); Lysine-specific demethylase 4E (Homo sapiens), B2RXH2; JMJD2E catalytic domain, FDH-coupled NADH fluorescence (FDH is formaldehyde dehydrogenase); Potency, µM (top dose mostly 57.1 µM), most hits filed as inhibitors; hit rate 1.6% among 230,000; AID 2147, 2009; also: nearly all actives have a fitted effect of over 50% in size
ALDH1A1 block – qHTS Assay for Inhibitors of Aldehyde Dehydrogenase 1 (ALDH1A1); hit rate 7.3% among 220,000; Aldehyde dehydrogenase 1A1 (Homo sapiens), P00352; Potency, µM (top dose mostly 75.3 µM), most hits filed as inhibitors; AID 1030, 2008; Purified ALDH1A1, NADH fluorescence, propionaldehyde substrate
Target sequence (P00352 whole entry, looked up): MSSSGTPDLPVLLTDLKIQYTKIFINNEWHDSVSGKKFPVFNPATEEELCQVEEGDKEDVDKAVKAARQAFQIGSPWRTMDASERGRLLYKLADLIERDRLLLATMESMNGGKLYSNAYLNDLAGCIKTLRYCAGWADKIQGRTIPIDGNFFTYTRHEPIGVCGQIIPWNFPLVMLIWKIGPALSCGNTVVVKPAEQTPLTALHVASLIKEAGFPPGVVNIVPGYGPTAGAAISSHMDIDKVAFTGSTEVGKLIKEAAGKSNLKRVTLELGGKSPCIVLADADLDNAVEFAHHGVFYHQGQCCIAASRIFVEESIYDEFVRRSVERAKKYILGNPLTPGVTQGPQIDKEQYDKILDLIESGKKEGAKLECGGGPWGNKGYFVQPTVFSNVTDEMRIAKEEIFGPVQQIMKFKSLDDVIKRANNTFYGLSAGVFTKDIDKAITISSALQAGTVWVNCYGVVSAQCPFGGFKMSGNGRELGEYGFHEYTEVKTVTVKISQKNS
Lamin A splicing – qHTS Assay for Modulators of Lamin A Splicing; Potency, µM (titrated, usually from 46.1 µM), hits mostly inhibitors; hit rate 0.01% among 200,000; HeLa LMNA splicing GFP/RFP minigene ratio, 48 h; active = well fitted inhibition curve with a large enough effect in the signal ratio, with a control signal flat, not every such curve was filed as active; inconclusive = small, poorly fitted or top-dose-only effect, or effect the other way, or a change in a side signal; the % refers to the signal ratio
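S3 HeLa cells stably expressing lamin A-EGFP splicing minigene plus DsRed2, 600 cells/well, 48 h compound exposure at 37C. Laser-scanning cytometry; analysed as GFP (500-530 nm)/RFP (575-640 nm) total intensity ratio; 0.5% DMSO vehicle.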
HPGD inh – qHTS Assay for Inhibitors of HPGD (15-Hydroxyprostaglandin Dehydrogenase); 15-hydroxyprostaglandin dehydrogenase [NAD(+)] (Homo sapiens), P15428; AID 894, 2007; hit rate 4.3% among 150,000; Potency, µM, actives largely listed as inhibitors; purified HPGD, NADH fluorescence kinetic, PGE2 substrate
Target sequence (P15428 whole entry, looked up): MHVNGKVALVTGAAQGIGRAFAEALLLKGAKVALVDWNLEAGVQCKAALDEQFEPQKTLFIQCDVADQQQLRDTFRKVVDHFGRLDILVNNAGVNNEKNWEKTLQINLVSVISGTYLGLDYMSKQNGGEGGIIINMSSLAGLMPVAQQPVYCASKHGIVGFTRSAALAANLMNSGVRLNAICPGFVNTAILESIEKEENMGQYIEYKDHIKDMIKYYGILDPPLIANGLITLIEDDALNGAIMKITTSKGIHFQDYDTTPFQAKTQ
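NADH formation kinetics: reaction with 30 uM PGE2 and 1 mM NAD+ (final), 20 nM enzyme, Tris-HCl pH 8 with Tween 20, after 15 min compound preincubation at room temperature. Fluorescence change, last versus first of five reads.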
HTT aggregate – qHTS Multiplex Assay to Identify Dual Action Probes in a Cell Model of Huntington: Aggregate Formation (GFP); hit rate 1.1% among 220,000; AID 1688, 2009; Potency, µM (top dose mostly 46.1 µM), actives largely listed as inhibitors; PC12 HttQ103-GFP aggregates, Acumen cytometry, 40 h; active = well fitted curve in the direction sought with a large enough effect; inconclusive = small, poorly fitted or top-dose-only effect, or another doubt; inactive = no such curve, though single readings can be large; an effect the other way counts as inactive or inconclusive; also: nearly all actives have a fitted effect of over 60% in size
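Using laser scanning cytometry, GFP-positive aggregates were counted after lysis of PC12 cells induced with 100 nM tebufenozide to express HTT exon 1 Q103–GFP. Compounds were tested in titration.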
Of the large screens only hits and unclear results are named; the others gave an inactive call. Unless noted, calls follow the shape of the dose curve; as a rule, active = well fitted inhibition curve with a large enough effect (not every such curve was filed as active); inconclusive = small, poorly fitted or top-dose-only effect, or another doubt; inactive = no such curve, though single readings can be large or run the other way.

S=C1NC2=C(CCCC2=C2SCCCS2)C(c2ccccc2)N1 (stereo unspecified)	ALDH1A1 block 1µM (no result: Lamin A splicing, HPGD inh)
CC[C@@H](c1ccc2cc(O)ccc2c1)C(C)(C)C(=O)O	none (no result: KDM4E inh, Lamin A splicing, HTT aggregate)
COc1ccc(N2CCN(CC(=O)NC(=O)NC(C)(C)C)CC2)cc1	none (no result: HTT cytoprotect, Lamin A splicing, HPGD inh)
CCCCNC(=O)Cc1cc(=O)[nH]c(=O)[nH]1	none (no result: Lamin A splicing, HPGD inh)
Nc1ncnc2c1ncn2[C@@H]1O[C@H](COP(=O)(O)OP(=O)(O)O)[C@@H](O)[C@H]1O	none (no result: Lamin A splicing, HTT aggregate)
Nc1ccccc1C(=O)NNC(=O)C(=O)/C=C(\O)c1ccccc1	KDM4E inh inconclusive (no result: Lamin A splicing, HPGD inh)
COc1ccc(NC(=O)C(OC)c2ccccc2)cc1Cl (stereo unspecified)	ALDH1A1 block 12.6µM, Lamin A splicing inconclusive
CCC(=O)n1nc(-c2ccccc2)nc1SCC(=O)Nc1ccc(C)cc1	HPGD inh 7.9µM
NC(C(=O)O)c1cc(O)cc(O)c1 (stereo unspecified)	ALDH1A1 block inconclusive (no result: KDM4E inh, Lamin A splicing, HPGD inh, HTT aggregate)
O=C(Cc1cccs1)N1CCCC(c2nc3c(nnn3Cc3ccccc3Cl)c(=O)[nH]2)C1 (stereo unspecified)	ALDH1A1 block inconclusive, HPGD inh inconclusive
COc1cccc(/C=C2\SC(=S)NC2=O)c1OS(=O)(=O)c1ccc(NC(C)=O)cc1	ALDH1A1 block inconclusive, HPGD inh 25µM
c1ccc(C(c2ccccc2)N2CC[C@@]3(CCCNC3)C2)cc1	ALDH1A1 block inconclusive (no result: KDM4E inh, Lamin A splicing, HTT aggregate)
CC(=O)Nc1ccc(/C(C)=N/NC(=O)c2ccc(F)cc2)cc1	none
COc1cc(C(=S)N2CCC(C(N)=O)CC2)ccc1O	ALDH1A1 block 10µM, HPGD inh 18µM
COc1ccc(N2C(=O)CC(N(CCc3ccccc3)C(=O)c3ccccc3)C2=O)cc1 (stereo unspecified)	none (no result: ALDH1A1 block, Lamin A splicing, HPGD inh)
O=C(NC1CCCCC1)c1ccc(NS(=O)(=O)c2cccc3cccnc23)cc1	ALDH1A1 block 7.94µM (no result: Lamin A splicing, HPGD inh)
Oc1ccccc1N=Cc1ccc[nH]1	Lamin A splicing inconclusive, HTT aggregate inconclusive
Cc1cc(C)nc(SCc2ccc(C(=O)N/N=C3\CC(C)CC(C)(C)C3)cc2)n1 (stereo unspecified)	ALDH1A1 block 7.9µM (no result: HPGD inh)
CCn1nnnc1SCC(=O)Nc1ccc(OCc2ccccc2)cc1	ALDH1A1 block inconclusive, HTT aggregate inconclusive
CN1CCN(C(=O)c2cc3nc(-c4ccc(F)cc4)cc(C(F)(F)F)n3n2)CC1	KDM4E inh inconclusive, HPGD inh 11µM
CC(C)(C)CC(=O)NC(=S)Nc1ccccc1C(F)(F)F	HPGD inh 25µM
CCc1ccc(O)c(N=Cc2cccc(C)c2O)c1	KDM4E inh inconclusive, ALDH1A1 block inconclusive, HTT aggregate inconclusive
COc1ccc(OC2C(=O)N(c3ccc(C)c(C)c3)C2c2ccc(OC)c(OC)c2)cc1 (stereo unspecified)	none
CCn1c(C)nc2cc(C(N)=O)ccc21	none (no result: ALDH1A1 block, Lamin A splicing, HPGD inh)
COc1ccc(C(=O)Nc2ccc(S(=O)(=O)NC(C)(C)C)cc2)cc1[N+](=O)[O-]	ALDH1A1 block 18µM (no result: Lamin A splicing, HPGD inh)
CCOC(=O)c1c(-c2cccc([N+](=O)[O-])c2)csc1NC(=O)CCCOc1ccccc1OC	ALDH1A1 block 28µM, HPGD inh inconclusive
CC(C)(C)c1ccc(C(=O)N/C(=C\c2cccs2)C(=O)NCc2ccco2)cc1	ALDH1A1 block 3.2µM (no result: HPGD inh)
C(=C\c1ccccc1)/CSc1nnc(-c2cnccn2)n1Cc1ccco1	ALDH1A1 block 22.4µM, Lamin A splicing inconclusive
Cc1cccc(CNC(=O)c2ccc3oc(=O)n(Cc4ccccc4)c3c2)c1	none (no result: HTT cytoprotect, KDM4E inh, ALDH1A1 block, HPGD inh, HTT aggregate)
CCc1ccc(C(=O)c2ccccc2C(=O)O)s1	none
COc1ccc(Oc2ccc(/C=C/C(=O)c3ccc(O)cc3)cc2[N+](=O)[O-])cc1	ALDH1A1 block inconclusive, Lamin A splicing inconclusive, HTT aggregate 12.6µM (no result: HTT cytoprotect)
O=C(NCCc1ccccc1)c1cccc(Br)n1	none (no result: KDM4E inh, Lamin A splicing, HTT aggregate)
Cc1ccc2scc(N3CCCCC3C)c(=O)c2c1 (stereo unspecified)	none (no result: HTT cytoprotect, KDM4E inh, ALDH1A1 block, HPGD inh, HTT aggregate)
COC(=O)c1ccc(C(NC(=O)OCc2ccccc2)/C(C)=C/[C@@H](C)C(=O)NCc2cc(F)cc(F)c2)cc1 (stereo partly specified)	ALDH1A1 block inconclusive (no result: Lamin A splicing, HTT aggregate)
CC(C)N1CC=C2C(C#N)=C(N)C(C#N)(C#N)C(c3ccccc3)C2C1 (stereo unspecified)	KDM4E inh inconclusive, ALDH1A1 block inconclusive, HPGD inh inconclusive
CSS(=O)(=O)c1cccc2cccnc12	KDM4E inh 2.51µM (no result: ALDH1A1 block, Lamin A splicing, HPGD inh)
CS(=O)(=O)N(CC(=O)Nc1ccc(CC#N)cc1)c1ccc(C23CC4CC(CC(C4)C2)C3)cc1	Lamin A splicing inconclusive, HTT aggregate 22µM
O=C(NP(=O)(N1CCCC1)N1CCCC1)C1=C(N2CCOCC2)/C(=C/c2cccc([N+](=O)[O-])c2)CC1	ALDH1A1 block 10µM (no result: HPGD inh)
Cc1cc(C)cc(Cn2ncc(Cl)c(Cl)c2=O)c1	ALDH1A1 block 28µM, Lamin A splicing inconclusive, HTT aggregate inconclusive (no result: HTT cytoprotect)
O=C(C1=C(O)C(=O)N(c2ncccn2)C1c1cccc(Cl)c1)c1ccco1 (stereo unspecified)	KDM4E inh inconclusive, ALDH1A1 block 18µM
CCCCCCCCSc1nnc(CSc2nc3nc(C)cc(C)n3n2)o1	HTT aggregate 22µM
CCc1ccc(C(=O)Cn2ncc(Cl)c(Cl)c2=O)cc1	ALDH1A1 block 14µM, Lamin A splicing inconclusive, HTT aggregate inconclusive
COc1c(O)ccc(C2NC(=O)NC(C)=C2C(=O)Nc2ccccc2C)c1[N+](=O)[O-] (stereo unspecified)	none (no result: Lamin A splicing, HPGD inh)
O=c1c(S(=O)(=O)c2cccc(Cl)c2)cn(Cc2ccccc2)c2cc(N3CCOCC3)c(F)cc12	none (no result: HTT cytoprotect, KDM4E inh, ALDH1A1 block, HPGD inh, HTT aggregate)
Cc1ccccc1C(=O)Nc1nnc(SC(C)C)s1	ALDH1A1 block 16µM (no result: Lamin A splicing, HPGD inh)

Screens deposited in PubChem BioAssay by National Center for Advancing Translational Sciences (NCATS).
